This is an account of results in PubChem BioAssay AID1273 (Columbia University Molecular Screening Center, 2008).

In all, about 130,000 compounds went through this assay and about 1,200 (0.92%) were called active.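 The calls were made as follows: active = inhibition above the mean plus 3 SD, with well images judged a real hit on visual review (cut at about 60% in these data, passing the limit was not always enough); inconclusive = inhibition over the cutoff but images rejected on review; inactive = inhibition not above the cutoff.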 This excerpt belongs to a sample that is enriched for actives.

As a reminder, the inhibition is the drop in the measured response relative to a control, in per cent.

This experiment is described as follows: inhibitors of insulin promoter-driven GFP, primary screen, imaging, TRM-6 cells (human fetal islet line), eGFP reporter, cell count (AID 1273;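 as to normalized cell count: cells exposed to compound for 48 h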). The following applies: at 2 µM, reporter expression induced with tamoxifen; inhibition: stronger effect = higher value; normalized cell count: measured here: cell count, toxicity.
With `COCC(=O)Nc1ccc(Br)cc1`, the inhibition is 73.3% (active) and the normalized cell count came to 43.9%.
In the case of `CC1CCN(CCC(=O)Nc2ccccc2)CC1`, the inhibition is 78.6% (active) and the normalized cell count turned out to be 39.9%.
Regarding `O=c1c([N+](=O)[O-])cc(C(F)(F)F)cn1Cc1cccc(Cl)c1`, the inhibition is -10.7% (inactive) and the normalized cell count was 66.7%.
As to `Cc1ccc(N(C(=O)Cc2cccs2)C2C=CS(=O)(=O)C2)cc1Cl` (centres undefined), the inhibition is 15% (inactive) and the normalized cell count turned out to be 128%.
`O=C(CSc1nnc(-c2cccs2)n1Cc1ccco1)c1ccc2c(c1)OCO2`: the inhibition is 17.6% (inactive) and the normalized cell count was determined as 96.9%.
Consider `O=C(CCN1CCN(C/C=C/c2ccccc2)CC1)Nc1cccc(F)c1`, for which the inhibition was -57.1% (inactive) and the normalized cell count turned out to be 154%.
Turning to `COc1ccc(C2CC(c3cccs3)=NN2C(=O)CSc2nncs2)cc1OC` (centres undefined), the inhibition was 66.7% (inactive) and the normalized cell count is 95.8%.
`Fc1ccccc1N=C1Nc2cccc3cccc1c23`: the inhibition was 88.9% (active) and the normalized cell count was determined as 172%.
Consider `Cc1ccc(OC(=O)CCC(=O)Nc2ccc(Br)cc2)cc1`, for which the inhibition was -66.7% (inactive) and the normalized cell count turned out to be 102%.
For `O=[N+]([O-])c1ccccc1NCc1ccccc1Cl`, the inhibition was 33.3% (inactive) and the normalized cell count amounted to 123%.
As to `O=C(CCN1C(=O)c2ccncc2C1=O)Nc1cc(F)ccc1F`, the inhibition is 25% (inactive) and the normalized cell count is 92%.
For `CC(=O)c1ccc(NC(=O)C(C)NCc2ccc(Cl)cc2)cc1` (centres undefined), in that order: -189% (inactive) and 58.5%.
On to `C=CCSc1nc2ccccc2[nH]1`, for which the inhibition is 81.8% (active) and the normalized cell count was 184%.
As for `Cc1ccc(OC(=O)c2cc3ccccc3o2)cc1`, the inhibition is -79.3% (inactive) and the normalized cell count was 174%.
With `CC1(C)CC(=O)c2cnc3nc4ccccc4n3c2C1`, the inhibition is 76.2% (active) and the normalized cell count was 56.3%.
With `CCCN(CC(=O)Nc1ccc(OC)c(OC)c1)CC(=O)Nc1ccc(F)c(F)c1F`, the inhibition was -25% (inactive) and the normalized cell count came out at 134%.
Take `Cc1nnc(SCC(=O)N2CCN(c3ccccc3)CC2)n1-c1ccccc1`: the inhibition was -41% (inactive) and the normalized cell count was 117%.
As for `CC(OC(=O)CCc1nc(=O)c2ccccc2n1C)C(=O)NCc1ccc2c(c1)OCO2` (centres undefined), the inhibition is -58.8% (inactive) and the normalized cell count amounted to 141%.
Regarding `Cc1cccc(N(C(=O)c2ccc(CN3CCOCC3)o2)C(C(=O)NC2CCCCC2)c2ccc(F)cc2)c1` (centres undefined), the inhibition is 87.5% (active) and the normalized cell count was determined as 98.6%.
For `COc1ccc(N2CCN(c3ccc([N+](=O)[O-])cc3Cl)CC2)cc1`, the inhibition was 7.69% (inactive) and the normalized cell count came to 106%.
The matching figures for `COC(=O)CC1=NN(c2ccccc2)C(=O)C1`: 0% (inactive) and 102%.
Turning to `COC(=O)C1=C(C)N(C)C(=S)NC1c1cc(OC)ccc1OC` (centres undefined), the inhibition is 23.1% (inactive) and the normalized cell count stood at 118%.
`COC(=O)c1ccc(Cc2ccccc2)o1`: the inhibition is 92.9% (active) and the normalized cell count was determined as 83.1%.
Turning to `CSCC(NS(=O)(=O)c1ccc(C)cc1)C(=O)O` (centres undefined), the inhibition was -387% (inactive) and the normalized cell count was found to be 83.3%.
Consider `COc1cc(OC)cc(-c2nnc(N(C)C(=O)c3ccncc3)s2)c1`, for which the inhibition was 36.4% (inactive) and the normalized cell count worked out at 156%.
For the molecule `CC(=O)c1ccc(N2CCN(S(=O)(=O)c3c(C)[nH]c(=O)[nH]c3=O)CC2)cc1`, the inhibition was -10% (inactive) and the normalized cell count was found to be 114%.
For `CCC1(CC)NC(=O)N(Cc2nc3ccccc3s2)C1=O`, in that order: -16.7% (inactive) and 127%.
Turning to `CC(C(=O)NC1CCCC1)N(c1ccc(Oc2ccccc2)cc1)S(C)(=O)=O` (centres undefined), the inhibition was -15.8% (inactive) and the normalized cell count was 67.6%.
As for `COc1cccc(N2CCN(C3CC(=O)N(c4ccc(Cl)cc4)C3=O)CC2)c1` (centres undefined), the inhibition was 30.8% (inactive) and the normalized cell count amounted to 118%.
Take `CCOC(=O)c1ccccc1NC(=O)CSc1nc2ccccc2c(=O)[nH]1`: the inhibition was -83.3% (inactive) and the normalized cell count was found to be 180%.
On to `C/C(=C\C(=O)c1cccnc1)Nc1ccc(C)c(C)c1`, for which the inhibition was 85.7% (active) and the normalized cell count is 74%.
Turning to `O=C(CCN1C(=O)c2ccccc2C1=O)NCCCn1ccnc1`, the inhibition is -16.7% (inactive) and the normalized cell count was found to be 84.2%.
In the case of `CCCCCN1CC(O)=C(c2nc(-c3ccc(Cl)cc3)cs2)C1=N`, the inhibition was 81.1% (active) and the normalized cell count stood at 67.1%.
For `Cc1nn(-c2ccccc2)c(C)c1/C=C/C(=O)OC(C)C(N)=O` (centres undefined), the inhibition is 68.8% (active) and the normalized cell count came to 181%.
As to `CN(CC(=O)Nc1cccc2c1CCCC2)S(=O)(=O)c1ccc(Cl)cc1`, the inhibition was 38.5% (inactive) and the normalized cell count came out at 112%.
With `CC(=O)c1cnc(SCC(=O)O)nc1C`, the inhibition was 26.7% (inactive) and the normalized cell count was 105%.
The matching figures for `N/C(=N\OC(=O)/C=C/c1ccccc1)c1ccc(Br)cc1`: 14.3% (inactive) and 133%.
For `Cc1nc(-c2ccc(NC(=O)c3cccs3)cc2)cs1`, the inhibition is 43.8% (inactive) and the normalized cell count stood at 89.3%.
With `CCOC(=O)c1ccc(NNC(C)=O)c([N+](=O)[O-])c1`, the inhibition is -68.4% (inactive) and the normalized cell count worked out at 62.3%.
`Cc1nc2scc(-c3cccs3)c2c(=O)n1N`: the inhibition was 9.8% (inactive) and the normalized cell count came to 105%.
The matching figures for `CCc1ccc(/C=C2\SC(N3CCOCC3)=NC2=O)cc1`: 16.7% (inactive) and 199%.
For `Cc1ccc(S(=O)(=O)N(C)C)cc1NC(=O)COC(=O)C1COc2ccccc2O1` (centres undefined), the inhibition is -44.4% (inactive) and the normalized cell count was 51.1%.
For `O=C(COc1cccc2ccccc12)Nc1cc(S(=O)(=O)N2CCOCC2)ccc1N1CCOCC1`, in that order: 11.1% (inactive) and 67.5%.
Turning to `COc1ccc(OC)c(Cc2nnc(CCC(=O)NC3CCCC3)o2)c1`, the inhibition is 11.1% (inactive) and the normalized cell count was 95.3%.
Consider `Cc1cccc(C)c1NC(=S)N(Cc1cccnc1)Cc1ccccc1Cl`, for which the inhibition was -60% (inactive) and the normalized cell count amounted to 73.3%.
For `CC(/C=N/NC(=O)c1ccncc1)=C\c1ccco1`, in that order: 23.1% (inactive) and 115%.
With `Cc1cc(NC(=O)CN2C(=O)NC(CCc3ccccc3)C2=O)no1` (centres undefined), the inhibition was 60% (inactive) and the normalized cell count stood at 76%.
For `CCN(CC)Cc1c(C(=O)OC)nnn1-c1nonc1N`, in that order: 72.4% (active) and 14.1%.
For `COc1cc(NC(=O)COC(=O)c2cnc(C)cn2)c(C)cc1[N+](=O)[O-]`, in that order: 27.3% (inactive) and 90.4%.
For `CCC(=O)N1CCC(C(N)=O)(N2CCCCC2)CC1`, in that order: 33.3% (inactive) and 108%.
Turning to `Fc1ccccc1/C=C1\CCCC2=C1Nc1ncnn1C2c1ccccc1F` (centres undefined), the inhibition is 86.1% (active) and the normalized cell count worked out at 102%.
On to `C=C(C)Cn1c(C)cc(C)c(S(=O)(=O)c2ccccc2C)c1=O`, for which the inhibition is 78.4% (active) and the normalized cell count was 40.9%.
As for `Cc1ccsc1C(=O)N/N=C/c1ccc([N+](=O)[O-])cc1`, the inhibition is 6.67% (inactive) and the normalized cell count was determined as 153%.
For `COc1ccccc1C1=Nc2cccc3cccc(c23)N1`, in that order: -6.67% (inactive) and 113%.
For the molecule `CN(C)c1nccc(NCc2ccccc2)c1C#N`, the inhibition is 40.5% (inactive) and the normalized cell count stood at 140%.
Regarding `Cc1ccc(S(=O)(=O)c2ccc(Oc3ccccc3)cc2)cc1`, the inhibition is -87.1% (inactive) and the normalized cell count was found to be 116%.
In the case of `Cc1cccc(NC(=O)COc2ccccc2C)n1`, the inhibition was -406% (inactive) and the normalized cell count turned out to be 56.6%.
For `CCN(CC)CCn1c2ccc(Cl)cc2c2nc(C)sc21`, in that order: 46.1% (inactive) and 78.6%.
In the case of `CCN(/N=C/c1ccc(N(C)C)cc1)c1nc2ccccc2[nH]1`, the inhibition is 86.7% (active) and the normalized cell count came out at 159%.
For `C1CC1Cc1noc(CN2CCN(CC3CC3)CC2)n1`, in that order: 0% (inactive) and 97.5%.
As to `O=C(CSc1ccsc1[N+](=O)[O-])N1CCCCC1`, the inhibition is -33.3% (inactive) and the normalized cell count came to 80.7%.
On to `CN(C)c1ccc(/C=N\S(=O)(=O)c2ccccc2)cc1`, for which the inhibition is -39.5% (inactive) and the normalized cell count was 46.9%.
On to `COc1cc(C(=O)NCc2ccc(-n3cccc3)cc2)cc(OC)c1OC`, for which the inhibition is 46.1% (inactive) and the normalized cell count was found to be 69%.
The matching figures for `Cc1ccc(O)c(-c2cc(C(=O)NCc3ccccc3)[nH]n2)c1`: 7.14% (inactive) and 81.6%.
Consider `CS(=O)(=O)N1CCc2cc(C(=O)Nc3ccccc3)ccc21`, for which the inhibition was 43.6% (inactive) and the normalized cell count came out at 103%.
Turning to `Cc1nc2ccccc2cc1O`, the inhibition was 67.9% (active) and the normalized cell count worked out at 57.9%.
For `CCCC(NC(=O)c1ccccc1)c1nc2ccccc2n1Cc1ccc(C(=O)OC)o1` (centres undefined), the inhibition is -17.5% (inactive) and the normalized cell count is 206%.
Take `CC(NC(=S)NC1CCCCC1)C(c1ccccc1)N1CCOCC1` (centres undefined): the inhibition was -38.9% (inactive) and the normalized cell count turned out to be 111%.
As for `COc1cc(C(=O)N[C@@H](C)C(=O)NCc2ccco2)cc(OC)c1OC`, the inhibition was 33.3% (inactive) and the normalized cell count is 166%.
`COCn1c(COc2ccccc2)nc2ccccc21`: the inhibition was 30% (inactive) and the normalized cell count came to 132%.
For the molecule `CCOC(=O)c1sc(NC(=O)CSc2nc(O)c(Cc3ccccc3)c(=O)[nH]2)nc1C`, the inhibition was -50% (inactive) and the normalized cell count turned out to be 56.7%.
For `Brc1ccc(-c2nnc(-c3ccccc3)o2)o1`, in that order: 19.1% (inactive) and 142%.
On to `O=C(CNCc1ccc(Cl)cc1)Nc1cccc(C(=O)O)c1`, for which the inhibition is 38.5% (inactive) and the normalized cell count was 79.9%.
On to `COc1ccccc1CSc1nc2ccccc2[nH]1`, for which the inhibition was -54.8% (inactive) and the normalized cell count came out at 124%.
The matching figures for `Cc1cccc(Cn2c(N3CCN(c4ccccc4)CC3)nc3c2c(=O)n(C)c(=O)n3C)c1`: -28.1% (inactive) and 82.7%.
For `C=C(Br)Cn1c(CCCC)nc2ccccc21`, in that order: 85.7% (active) and 72.7%.
As to `Cc1cccc(C)c1NC(=O)C1(N(C(=O)c2ccccn2)c2ccc(O)cc2)CCCCC1`, the inhibition was 6.67% (inactive) and the normalized cell count came to 38.5%.
The matching figures for `CN(C)CCNC(CC(=O)Nc1ccc(Cl)c(Cl)c1)C(=O)O` (centres undefined): 44.2% (inactive) and 104%.
As for `O=C(NCC1CCCO1)C(C(=O)c1ccccc1)n1cc(Cl)ccc1=O` (centres undefined), the inhibition was -40% (inactive) and the normalized cell count was determined as 104%.
For `Cc1nc([N+](=O)[O-])c(NCCCO)n1Cc1ccccc1`, in that order: 50% (inactive) and 125%.
Turning to `CCOC(=O)c1c(C)[nH]c(C2=NNC(=NC(C)COC)SC2)c1C` (centres undefined), the inhibition is 31.2% (inactive) and the normalized cell count worked out at 87.8%.
On to `Cc1nc2ccccc2c(-c2ccccc2)c1C(=O)c1ccccc1`, for which the inhibition was 27.5% (inactive) and the normalized cell count came out at 64.5%.
For `O=[N+]([O-])c1ccc(N2CCNCC2)cc1NCc1cccnc1`, the inhibition was 66.7% (active) and the normalized cell count worked out at 150%.
Consider `CN1C(=O)C(CC(=O)Nc2ccccc2)S/C1=N/c1nccs1` (centres undefined), for which the inhibition was -107% (inactive) and the normalized cell count amounted to 120%.
In the case of `Cc1nnsc1C(=O)N/N=C/c1cccc(C(F)(F)F)c1`, the inhibition is -86.7% (inactive) and the normalized cell count was 39.6%.
In the case of `Cc1ccc(SCC(=O)Nc2ccc3c(c2)OCCO3)cc1`, the inhibition is 20.6% (inactive) and the normalized cell count came out at 137%.
Consider `C/C(=C\C(=O)c1ccccc1)Nc1cccc(O)c1`, for which the inhibition was -33.3% (inactive) and the normalized cell count was determined as 193%.
